Structures are written as SMILES. The campaign covered roughly 360,000 compounds. About 7,300 (2%) were called active. Cut-off read from the data, not from the text of the source: active = inhibition above about 50%; inactive = the rest. What follows is part of a selection rich in actives, with near analogues and random picks from the rest.

The test can be described thus: inhibitors of TWEAK-Fn14 signaling, primary screen, luciferase reporter cells, uHTS (AID 1159606). Particulars: TWEAK-stimulated Fn14 reporter cells, luciferase luminescence, 8 h; at 10 µM; active compounds read high. A general note: Reporter assays use an easily measured gene product as a stand-in for the process of interest.
As to `Cn1c2c(c(=O)n(C)c1=O)C(c1cccc([N+](=O)[O-])c1)Nc1ccccc1O2` (configuration not stated), the inhibition (as a rule, the relative decrease from the control value, in per cent) is -3.73% (inactive).

In the case of `Cc1cc(C(=O)N2CCN(c3ccccn3)CC2)c(C)o1`, the inhibition was -12.8% (inactive).

Take `CC(C)(C)NC(=O)Cn1cnc([N+](=O)[O-])n1`: the inhibition was 18.3% (inactive).

As to `CCC1CCc2c(sc(NC(C)=O)c2C#N)C1` (configuration not stated), the inhibition was -8.64% (inactive).

As for `Oc1c(CN2CCN(c3ccc(F)cc3)CC2)cc(Cl)c2cccnc12`, the inhibition was 104% (active).

Take `Cc1cc(Br)cn2c(Cc3ccccc3C(F)(F)F)c(-c3ccc(Cl)cc3)nc12`: the inhibition is 26.9% (inactive).

Turning to `CN(C)CCn1c2c(c(SCC(=O)Nc3ccccc3C(F)(F)F)nc1=O)CCCC2`, the inhibition was -2.47% (inactive).

For the compound `C=CC1=C(C(=O)O)N2C(=O)[C@@H](NC(=O)/C(=N/OCC(=O)O)c3csc(N)n3)[C@H]2SC1`, the inhibition was 75.2% (active).

For the compound `COc1ccc(-n2ncc3c(SCC(=O)NNC(C)=O)ncnc32)cc1`, the inhibition is 14.6% (inactive).

As to `CC(C)C1Cc2[nH][nH]c(=O)c2C(c2ccc(Cl)cc2)O1` (configuration not stated), the inhibition is -23.3% (inactive).

As to `O=C(N/N=C/c1cc(Br)c(O)c([N+](=O)[O-])c1)C(O)(c1ccccc1)c1ccccc1`, the inhibition is -0.77% (inactive).

For `Cc1noc(C)c1NC(=O)N(C)C[C@@H]1Oc2cc(Br)ccc2S(=O)(=O)N([C@@H](C)CO)C[C@H]1C`, the inhibition was 18.1% (inactive).

For `O=C(Nc1nc2ccccc2s1)c1ccc2c(c1)OCO2`, the inhibition was 83.7% (active).

Regarding `O=[N+]([O-])c1ccc2oc(-c3cccc(O)c3)nc2c1`, the inhibition is 5.84% (inactive).

Consider `N/C(=N\OC(=O)Cc1ccc([N+](=O)[O-])cc1)c1ccccn1`, for which the inhibition is 69.1% (active).

Turning to `Cc1ccc(Sc2cc(C(=O)c3ccccc3C(=O)O)ccc2[N+](=O)[O-])cc1`, the inhibition was -6.54% (inactive).

On to `CCCCCCCCN1C(=O)[C@H](CC(=O)NCc2cccc3ccccc23)C[C@@]2(C(=O)OC)CCCCC=C12`, for which the inhibition was -1.79% (inactive).

Take `COC(=O)C(C)N(C#N)c1nc(C)nc(C)n1` (configuration not stated): the inhibition is -3.55% (inactive).

For the compound `COc1ccc(/C=C2/SC(=O)N(CCCCCC(=O)Nc3ccccc3C(=O)O)C2=S)cc1`, the inhibition was 40.8% (inactive).

For `COc1ccc(C2(C)NC(=O)N(CC(=O)c3ccc4c(c3)OCO4)C2=O)cc1` (configuration not stated), the inhibition was -0.46% (inactive).

Take `CC(C)(C)c1ccc(C(=O)NCC(=O)OCN2C(=O)c3ccccc3C2=O)cc1`: the inhibition is -8.88% (inactive).

With `Cc1cc(OCCOc2cccc3cccnc23)c(C)cc1Cl`, the inhibition was -15.2% (inactive).

Consider `COc1ccc(-n2nnnc2-c2nc3ccccc3s2)cc1`, for which the inhibition was 74% (active).

For `CCOC(=O)C1=C(C)N=c2s/c(=C\C(=O)OC)c(=O)n2C1c1ccc(OC)cc1` (configuration not stated), the inhibition was 87.1% (active).

On to `COc1cccc2cc(C(=O)N(C)C)c(=O)oc12`, for which the inhibition was 0.46% (inactive).

Regarding `Cc1noc(C)c1-c1nc(CSc2ccc(Cl)cc2)no1`, the inhibition is -29% (inactive).

For the compound `CC(=O)c1cnn(-c2cc(Oc3ccc(F)cc3)ncn2)c1C`, the inhibition is 8.07% (inactive).

For `Cn1c(SCC(=O)Nc2ccc(Cl)cc2)nc(O)cc1=O`, the inhibition is 80.5% (active).

For `CCOc1ccc(Cn2c(SCCCCC#N)nc3c2c(=O)n(C)c(=O)n3C)cc1OCC`, the inhibition was -21.4% (inactive).

With `COc1ccc(C(C#N)Nc2ccccc2C)cc1` (configuration not stated), the inhibition was -0.99% (inactive).

As for `CC(=O)c1ccc(NC(=O)C(C)N(C)CC(=O)Nc2ccccc2Cl)cc1` (configuration not stated), the inhibition was -3.04% (inactive).

With `CC1CN(c2cc(=O)n(Cc3ccc(F)cc3)c(=O)[nH]2)CC(C)O1` (configuration not stated), the inhibition is -5.29% (inactive).

As to `C=CCOc1cccc(CNn2cn[nH]c2=S)c1`, the inhibition is 22.9% (inactive).

With `Cc1ccc(-n2c(SCC(=O)N3c4ccccc4Sc4ccccc43)nnc2-c2ccncc2)cc1`, the inhibition is 20.4% (inactive).

Turning to `S=C(NCc1ccco1)Nc1ccc2c(c1)OCCO2`, the inhibition is 2.21% (inactive).

In the case of `CCOC(=O)[C@]12CCCC=C1N(Cc1ccc(Cl)cc1Cl)C(=O)[C@H](CC(=O)N1CCCCC1)C2`, the inhibition was 7.58% (inactive).

Turning to `Cc1ccc(OCCCC(=O)Nc2ccc(N3CCOCC3)cc2)cc1`, the inhibition is 4.69% (inactive).

Regarding `CCOC(=O)/C(=N\Nc1cc(Cl)ccc1Cl)N1CCN(C)CC1`, the inhibition is -34.9% (inactive).

For `CC(=O)N1CCN(S(=O)(=O)c2c(F)cc(F)c(Cl)c2F)CC1`, the inhibition is -11.6% (inactive).

For the compound `O=C(Nc1ccccc1Cl)O/N=C(/c1ccccc1)c1ccccn1`, the inhibition is 60.2% (active).

Regarding `Cc1cc(Cl)ccc1NNC(=O)c1snnc1C`, the inhibition is 78.6% (active).

In the case of `Cc1cccc(C(=O)O)c1[N+](=O)[O-]`, the inhibition was -0.13% (inactive).

As to `CCN(CC)P(=O)(/C(Cl)=C\Nc1c(C)n(C)n(-c2ccccc2)c1=O)N(CC)CC`, the inhibition was -1.25% (inactive).

As to `O=C(NCc1ccc2c(c1)OCO2)c1cc([N+](=O)[O-])ccc1N1CCOCC1`, the inhibition is 9.16% (inactive).

On to `C[C@H](CO)N1C[C@H](C)[C@H](CN(C)C(=O)Nc2ccc3c(c2)OCO3)Oc2ncc(Br)cc2C1=O`, for which the inhibition is -2.28% (inactive).

Regarding `O=C(COC(=O)c1ccc(O)cc1O)c1ccc2c(c1)OCCO2`, the inhibition was -18.5% (inactive).

Turning to `CCc1nc2ccccc2c(C(=O)NCc2ccc(OC)cc2)c1C`, the inhibition was -1.16% (inactive).

With `O=C1C2C3C=CC(C3)C2C(=O)N1c1ccc(-c2nc3ccccc3c(=O)o2)cc1` (configuration not stated), the inhibition is -0.15% (inactive).

For `Cc1ccccc1Cn1nc(C)c(NC(=O)C(F)(F)F)c1C`, the inhibition was -0.38% (inactive).

On to `O=C(CN1CCN(C2CCS(=O)(=O)C2)CC1)N1N=C(c2ccc(Cl)cc2)CC1c1ccco1` (configuration not stated), for which the inhibition is 73.8% (active).

As to `O=[N+]([O-])c1ccc(O)c(/C=N/Nc2ccccc2[N+](=O)[O-])c1`, the inhibition is 71.5% (active).

`O=C(COC(=O)c1ccc(NS(=O)(=O)c2cccs2)cc1O)Nc1ccc(F)cc1`: the inhibition was 1.2% (inactive).

As to `COc1ccc(Oc2cn[nH]c2-c2ccc(OC)cc2O)cc1`, the inhibition is -3.87% (inactive).

For the compound `COc1cc(C(=O)NCc2nnc(SCC(=O)c3ccc(Cl)cc3)o2)cc(OC)c1OC`, the inhibition is -10.8% (inactive).

Consider `Cc1ccc(-c2c(C)n([O-])c3c([n+]2=O)CCC3)cc1`, for which the inhibition was 19% (inactive).

Take `Cc1cc(N/C=C\C(=O)c2ccc(Cl)c(Cl)c2)no1`: the inhibition is -21% (inactive).

On to `CSc1ccc(Cl)c(C(=O)OCC(=O)N2CC(C)OC(C)C2)c1` (configuration not stated), for which the inhibition is 3.56% (inactive).

Values taken from PubChem BioAssay AID1159606 (Sanford-Burnham Center for Chemical Genomics, 2016).
